# Earlier results as cited in PubChem BioAssay AID977610.
# The whole screen tested about 3,600 compounds, of which about 3,600 (100%) were called active. The limit is not given here; nearly all actives have Ki up to about 18000 µM. The set was probably picked from earlier hits. This is one part of the list. Numbered stars: 1 amine (or outer) side, 2 acyl side, 3 side chain; on linkers, the order of the positions; unused ones are H or OH. Bridge positions count the residues as written; N and C are the ends. Where a SMILES comes first, the peptide text is derived from it. Square brackets hold non-standard residues; d marks the D form. Peptide text beside a SMILES is read from it. [ ]: non-standard residue; d: D form. The star is where a group is joined. X1 = C[C@@H](C(=O)[*:2])n1cc([C@@H]2CCCN2[*:1])nn1; Orn(CH(NH2)2) = NC(N)NCCC[C@H](N)C(=O)O; Cbz = O=C(OCc1ccccc1)*; Dap = NC[C@H](N)C(=O)O; Nlys = NCCCCNCC(=O)O
# Test: PubChem AID 977610
# Conditions: PDB protein-ligand complexes, literature Ki
compound,measurement,setting,value
C[C@@H](O[P+](O)(O)O)C(=O)O,Ki,"protein: PHOSPHO-2-DEHYDRO-3-DEOXYHEPTONATE ALDOLASE DAH7PS, PDB entry 4umb",99 µM (active)
C[C@H](O[P+](O)(O)O)C(=O)O,Ki,"protein: PHOSPHO-2-DEHYDRO-3-DEOXYHEPTONATE ALDOLASE DAH7PS, PDB entry 4umc",360 µM (active)
H-SRVPTSII-OH,Ki,"protein: CFTR Associated Ligand (CAL) PDZ domain, PDB entry 4jog",190 µM (active)
H-NSRYPTSII-OH,Ki,"protein: CFTR Associated Ligand (CAL) PDZ domain, PDB entry 4jok",85.3 µM (active)
H-SRFPTSII-OH,Ki,"protein: CFTR Associated Ligand (CAL) domain, PDB entry 4joj",110 µM (active)
H-RLPTSII-OH,Ki,"protein: CFTR Associated Ligand (CAL) PDZ domain, PDB entry 4jof",68 µM (active)
CC(C)(C)NC(=O)[C@@]1(c2c(C(=O)O)[nH]c3cc(Cl)ccc23)N2C(=O)[C@]21c1ccc(OCc2ccc(Cl)cc2)cc1,Ki,"protein: E3 ubiquitin-protein ligase Mdm2, PDB entry 4mdn",0.6 µM (active)
CC(C)(C)NC(=O)[C@@H]1C[C@@H]2CCCC[C@@H]2CN1C[C@@H](O)[C@H](C[C@@H]1C=CCCC1)NC(=O)[C@H](CC(N)=O)NC(=O)C1=CCc2ccccc2N1,Ki,"protein: Protease PRG48T/L89M, PDB entry 4qgi",125 µM (active)
Nc1nc2c(ncn2[C@H]2CN(C(=O)C[P+](O)(O)O)C[C@H]2O)c(=O)[nH]1,Ki,"protein: Xanthine phosphoribosyltransferase, E. coli XGPRT, PDB entry 4jls",2.2 µM (active)
Nc1nc2c(ncn2[C@H]2CCN(C(=O)C[P+](O)(O)O)C2)c(=O)[nH]1,Ki,"protein: Xanthine phosphoribosyltransferase, E. coli XGPRT, PDB entry 4jit",0.23 µM (active)
Nc1nc2c(ncn2CC(COC[P+](O)(O)O)COC[P+](O)(O)O)c(=O)[nH]1,Ki,"protein: hypoxanthine-guanine phosphoribosyltransferase, PDB entry 4ijq",0.03 µM (active)
O=C(O)CC1(CC(=O)N2CCN(C(c3ccccc3)c3ccccc3)CC2)CCCC1,Ki,"protein: Dehydrosqualene synthase, PDB entry 3tfn",0.27 µM (active)
CO[C@H]1CC[C@H](OC)[C@@H](NC(=O)CN2CCN(Cc3ccc4c(c3)OCO4)CC2)C1,Ki,"protein: E. coli beta-Glucuronidase, PDB entry 4jhz",0.957 µM (active)
NCCCC[C@H](NC(=O)Cc1ccc(Cl)c(Cl)c1)C(=O)N[C@@H](CCCCN)C(=O)NCC1CCC(NC(N)N)CC1 (stereo not given in full),Ki,"protein: SERINE PROTEASE SUBUNIT NS2B, SERINE PROTEASE NS3, PDB entry 2yol",0.13 µM (active)
Cn1nc(N)c2c[n+]([C@@H]3O[C@H](CO[P+](O)(O)O)[C@@H](O)[C@H]3O)c3nc[nH]c1c23,Ki,"protein: Deoxyribonucleoside 5'-monophosphate N-glycosidase (D69N mutation), PDB entry 4fyh",14 µM (active)
N#Cc1cccc(Cn2cc(NC(=O)c3n[nH]c4ccccc34)cn2)c1,Ki,"protein: Tyrosine-protein kinase ITK, PDB entry 4pp9",0.043 µM (active)
CCc1[nH]c2nc(Oc3cncnc3)nc(N3C[C@@H]4C(N)[C@@H]4C3)c2c1Cl (stereo not given in full),Ki,"protein: DNA gyrase subunit B, PDB entry 4gee",0.001 µM (active)
COc1ccc(OCCN2C[C@H]([C@H](O)CO)[C@H]3CCC[C@@H](C2=O)N3S(=O)(=O)c2cc(Cl)cc(Cl)c2)cc1OC,Ki,"protein: Peptidyl-prolyl cis-trans isomerase FKBP51, PDB entry 4w9p",0.016 µM (active)
COc1ccc(OCCN2C[C@H]([C@@H](O)CO)[C@H]3CCC[C@@H](C2=O)N3S(=O)(=O)c2cc(Cl)cc(Cl)c2)cc1OC,Ki,"protein: Peptidyl-prolyl cis-trans isomerase FKBP51, PDB entry 4w9o",0.017 µM (active)
O=C(O)c1cc2[nH]c3ccccc3c2cc1Cl,Ki,"protein: E. coli sliding clamp, DNA polymerase III subunit beta, PDB entry 4n99",216 µM (active)
Cc1ccc(CSc2nc3c(c(=O)[nH]2)CCC3)cc1,Ki,"protein: Matrix metalloproteinase-13, PDB entry 4l19",0.8 µM (active)
Cc1cc(=O)[nH]c(=O)n1[C@@H]1O[C@H](CO[P+](O)(O)O)[C@@H](O)[C@H]1O,Ki,"protein: Orotidine 5'-phosphate decarboxylase, PDB entry 3wjw",134 µM (active)
O=c1ccn([C@@H]2O[C@H](CO)[C@@H](O[P+](O)(O)O)[C@H]2O)c(=O)[nH]1,Ki,"protein: bovine seminal ribonuclease, PDB entry 1n3z",63.2 µM (active)
N#C[C@H]1CC(=O)NC(=O)N1[C@@H]1O[C@H](CO[P+](O)(O)O)[C@@H](O)[C@H]1O,Ki,"protein: Mt orotidine 5'-monophosphate decarboxylase (OMPDC) K72A mutant, PDB entry 2zz2",29 µM (active)
O=c1ccn([C@@H]2O[C@H](CO)[C@@H](O)[C@H](O)[C@H]2O)c(=O)[nH]1,Ki,"protein: Glycogen phosphorylase, muscle form, PDB entry 3t3d",12.4 µM (active)
O=c1cnn([C@@H]2O[C@H](CO[P+](O)(O)O)[C@@H](O)[C@H]2O)c(=O)[nH]1,Ki,"protein: Methanothermobacter thermautotrophicus ODCase mutant K42A, PDB entry 1km3",12.4 µM (active)
same,Ki,"protein: orotidine 5'-monophosphate decarboxylase from Saccharomyces cerevisiae (D91N), PDB entry 3gdt",0.064 µM (active)
O=c1ccn([C@@H]2O[C@H](CO[P+](O)(O)O)[C@@H](O)[C@H]2O)c(=O)[nH]1,Ki,"protein: D312N mutant of human orotidyl-5'-monophosphate decarboxylase, PDB entry 3ex6",220 µM (active)
same,Ki,"protein: Mt orotidine 5'-monophosphate decarboxylase (OMPDC), PDB entry 3g1d",330 µM (active)
same,Ki,"protein: orotidine 5'-monophosphate decarboxylase from P.falciparum, PDB entry 2za3",210 µM (active)
CC(C)(C)OC(=O)N[C@H](C(=O)NO)c1ccc(-n2cccn2)cc1,Ki,"protein: M1 family aminopeptidase A-M1, PDB entry 4r5t",0.8 µM (active)
same,Ki,"protein: M17 leucyl aminopeptidase A-M17, PDB entry 4r6t",0.03 µM (active)
CC(C)(C)C(=O)N[C@@H](C(=O)NO)c1ccc(-n2cccn2)cc1,Ki,"protein: M1 family aminopeptidase A-M1, PDB entry 4r5v",0.7 µM (active)
CCOC(=O)c1cc(C#N)c(N2CCC(C(=O)NS(=O)(=O)Cc3ccccc3)CC2)nc1C,Ki,"protein: P2Y12R, PDB entry 4ntj",0.0439 µM (active)
CC(C[P+](O)(O)O)C(=O)O (stereo not given),Ki,"protein: PHOSPHO-2-DEHYDRO-3-DEOXYHEPTONATE ALDOLASE DAH7PS, PDB entry 4uma",3.9 µM (active)
CC(C)C[C@H](NC(=O)OCc1ccccc1)C(=O)N[C@@H](Cc1ccccc1)C(=O)N[C@H](C=O)CCC(=O)N(C)C (Cbz-Leu-Phe-Glu(NMe2)-aldehyde),Ki,"protein: Genome polyprotein, PDB entry 4imz",0.12 µM (active)
CC(=O)NC[C@@H](C=O)NC(=O)[C@H](Cc1ccccc1)NC(=O)[C@H](CC(C)C)NC(=O)OCc1ccccc1 (Cbz-Leu-Phe-[Dap](Ac)-aldehyde),Ki,"protein: 3C-like protease, PDB entry 4imq",1.5 µM (active)
CC(C)C[C@H](NC(=O)[C@H](C)NC(=O)OCc1ccccc1)C(=O)N[C@@H](CCC(=O)N(C)C)C(=O)O (Cbz-Ala-Leu-Glu(NMe2)-OH),Ki,"protein: Genome polyprotein, PDB entry 4inh",0.56 µM (active)
COc1cc([C@@H]2Nc3ccc(C(N)N)cc3[C@H]3c4ccccc4C[C@H]32)c(-c2ccc(C(=O)O)cc2)cc1O,Ki,"protein: Factor VII, PDB entry 4ish",0.0019 µM (active)
CC(=O)N[C@H]1CNC[C@H](O)[C@@H](O)[C@@H]1O,Ki,"protein: Beta-hexosaminidase 1, PDB entry 4mss",0.4 µM (active)
COc1cc2c(c(OC)c1OC)-c1ccc(OC)c(=O)cc1[C@@H](NC(C)=O)CC2,Ki,"protein: Tubulin, PDB entry 4o2b",1.8 µM (active)
CC[C@H](C)[C@@H]1NC(=O)[C@@H]2CCCN2C(=O)[C@@H]2CCCN2C(=O)[C@H]([C@@H](C)CC)NC(=O)[C@H](CO)NC(=O)CN(CCCCN)C(=O)[C@H]([C@@H](C)O)NC(=O)[C@@H](NC(=O)[C@H](CCCNC(N)N)NC(=O)CN)CSSC[C@@H](C(=O)N[C@@H](Cc2ccccc2)C(=O)O)NC1=O (H-G[Orn(CH(NH2)2)]CT[Nlys]SIPPICF-OH; disulfide 3-11),Ki,"protein: Cationic trypsin, PDB entry 4hgc",0.0001 µM (active)
CC[C@H](C)[C@@H]1NC(=O)[C@@H]2CCCN2C(=O)[C@@H]2CCCN2C(=O)[C@H]([C@@H](C)CC)NC(=O)[C@H](CO)NC(=O)[C@H](CCCCN)NC(=O)[C@H]([C@@H](C)O)NC(=O)[C@@H]2CSSC[C@H](NC1=O)C(=O)N[C@@H](Cc1ccccc1)C(=O)N1CCC[C@H]1C(=O)N[C@@H](CC(=O)O)C(=O)NCC(=O)N[C@@H](CCCNC(N)N)C(=O)N2,Ki,"protein: bovine ?-trypsin, PDB entry 1sfi",0.0001 µM (active)
NCCCC[C@@H]1NC(=O)[C@H](CCC(N)=O)NC(=O)[C@H](Cc2ccc(O)cc2)NC(=O)[C@@H](NC(=O)[C@H](Cc2cccc3ccccc23)NC(=O)[C@H](CCCNC(N)N)NC(=O)[C@@H](N)CCCNC(N)N)CSSC[C@@H](C(=O)N[C@@H](CCCNC(N)N)C(=O)NCC(=O)N2CCC[C@@H]2C(=O)O)NC(=O)[C@H](CCCNC(N)=O)NC(=O)[C@H](CCCNC(N)N)NC(=O)[C@H](Cc2ccc(O)cc2)NC(=O)[C@@H]2CCCN2C(=O)[C@H]2CCCN2C1=O,Ki,"protein: C-X-C chemokine receptor type 4, Lysozyme Chimera(CXCR4-3), PDB entry 3oe0",0.0025 µM (active)
CC[C@H](C)[C@@H]1NC(=O)[C@H](C)n2cc(nn2)[C@@H]2CCCN2C(=O)[C@H]([C@@H](C)CC)NC(=O)[C@H](CO)NC(=O)[C@H](CCCCN)NC(=O)[C@H]([C@@H](C)O)NC(=O)[C@@H](NC(=O)[C@H](CCCNC(N)N)NC(=O)CN)CSSC[C@@H](C(=O)N[C@@H](Cc2ccccc2)C(=O)O)NC1=O (H-G[Orn(CH(NH2)2)]CTKSI[X1]ICF-OH; disulfide 3-10),Ki,"protein: bovine CATIONIC TRYPSIN, PDB entry 4abi",0.0063 µM (active)
